NPSR antag: antagonists of human neuropeptide S receptor cAMP signaling; CHO-NPSR cells, cAMP TR-FRET, antagonist mode; Q6W5P4; Potency, µM (titrated, usually from 38.3 µM), actives largely listed as inhibitors; hit rate 1% among 220,000; further: nearly all actives have a fitted effect of over 50% in size
Target sequence (Q6W5P4 whole entry, looked up): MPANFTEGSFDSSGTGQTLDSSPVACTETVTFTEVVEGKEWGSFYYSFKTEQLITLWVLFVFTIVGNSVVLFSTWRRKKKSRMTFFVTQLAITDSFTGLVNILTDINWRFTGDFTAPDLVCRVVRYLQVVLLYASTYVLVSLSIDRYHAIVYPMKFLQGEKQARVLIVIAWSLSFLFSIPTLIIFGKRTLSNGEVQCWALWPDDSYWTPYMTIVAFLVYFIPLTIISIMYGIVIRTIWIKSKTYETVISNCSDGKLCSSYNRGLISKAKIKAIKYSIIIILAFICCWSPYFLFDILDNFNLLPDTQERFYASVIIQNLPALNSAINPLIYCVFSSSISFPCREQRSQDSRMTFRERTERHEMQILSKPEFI
ERK EGF block: EGF-driven ERK pathway inhibition; Potency, µM (doses to about 11.5 µM), most hits filed as inhibitors; HEK293-V1b, EGF-stimulated phospho-ERK AlphaScreen; hit rate 0.41% among 130,000; AID 1454; further: nearly all actives have a fitted effect of over 55% in size
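Compounds are titrated over HEK293-V1b cells kept overnight in 1% FBS. After 30 min at 37C, EGF (25 nM final) triggers ERK phosphorylation for 5 min, measured by AlphaScreen in lysates.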
Of the large screens only hits and unclear results are named; the others gave an inactive call; ! = not confirmed by another sample. The entries come from a sample that favours hits as a whole. The call rests on the fitted dose curve; in most records, active means well fitted curve in the direction sought with a large enough effect; inconclusive means small, poorly fitted or top-dose-only effect, or another doubt; inactive means no such curve, though single readings can be large; an effect the other way counts as inactive or inconclusive.

COc1cccc(C2C([N+](=O)[O-])=C(N)Oc3cc(C)oc(=O)c32)c1 (stereo not drawn)	none
COc1ccc2nc3ccccc3nc2c1N	ERK EGF block 28µM
Cc1ccc2[nH]c(=O)c(CN(Cc3ccc4c(c3)OCO4)Cc3nnnn3C3CCCC3)cc2c1	NPSR antag 13µM (no result: ERK EGF block)
CCOC(=O)/C(=N\Nc1ccccc1)P(=O)(c1ccccc1)c1ccccc1	NPSR antag 10µM
Cc1ccc2oc3c(c(=O)c2c1)C(c1cccc(O)c1)N(c1ccccn1)C3=O (stereo not drawn)	NPSR antag 10µM (no result: ERK EGF block)
C#C[C@@]1(O)CC[C@@H]2[C@@H]3CCC4=CC(=O)CC[C@@H]4[C@H]3CC[C@]21CC	none (no result: NPSR antag)
O=c1[nH]c2cc3ccccc3cc2nc1C(F)(F)F	none
Cc1ccc2c(CC(=O)N3CCN(c4ccccc4)CC3)coc2c1	none
COc1ccc(-c2cnnc(N/N=C/C(C)=C/c3ccccc3)n2)cc1	none
CCc1cc2ccc(OC)cc2nc1SCC(=O)Nc1cc(C)on1	NPSR antag 10µM (no result: ERK EGF block)
COC(=O)[C@@]1(Cc2ccc(OC)cc2)[C@H]2c3cc(C(=O)N(C)C)n(Cc4cc(F)c(F)c(F)c4)c3C[C@H]2CN1C(=O)c1ccccc1	none (no result: NPSR antag)
COCC(C)n1c(-c2ccc3c(c2)NC(=O)CO3)csc1=Nc1ccc(OC(F)F)cc1 (stereo not drawn)	NPSR antag 10µM (no result: ERK EGF block)
Cc1ccc(-c2csc(=Nc3cccnc3)n2CCCN2CCCC2=O)cc1C	none
Cc1cccnc1Nc1nc(-c2ccccn2)cs1	NPSR antag 0.79µM (no result: ERK EGF block)
CC(Oc1ccc(O)cc1)(P(=O)(O)O)P(=O)(O)O	none (no result: NPSR antag)
CCOC(=O)/C(=N\Nc1ccccc1)S(=O)(=O)c1ccccc1	none (no result: ERK EGF block)
CC(C)c1ccc(C2C3CSCC=C3C(C#N)=C(N)C2(C#N)C#N)cc1 (stereo not drawn)	NPSR antag 10µM (no result: ERK EGF block)
COc1cc(COCC(O)CN2CCN(CCN3C(=O)c4cccc5cccc(c45)C3=O)CC2)cc(OC)c1OC (stereo not drawn)	none
Cc1nc2sccn2c(=O)c1CCN1CCC(=C(c2ccccc2)c2ccc(F)cc2)CC1	none
COc1ccc(/C=C(/NC(=O)/C=C/c2ccccc2)C(=O)NCCCCCC(=O)O)cc1	none
COCCN(Cc1ccccc1)C(=O)c1c(C)nn(-c2ccccc2)c1C	none
O=C(Nc1ccccc1Cl)Nc1ccccc1Cl	none
Cc1nn(CCC(=O)O)c2nc(-c3cccnc3)cc(C(F)(F)F)c12	none (no result: ERK EGF block)
O=C(NC(=S)NN1CCCCC1c1cccnc1)c1ccc(Br)cc1 (stereo not drawn)	ERK EGF block 14µM
C/C(CC(=O)Nc1ccccc1F)=N\NC(=O)Cc1ccc(Cl)cc1	none
Cc1ccc(C)c(OCC(O)CN2CCN(CCN3C(=O)c4cccc5cccc(c45)C3=O)CC2)c1 (stereo not drawn)	ERK EGF block inconclusive
CC(NC(=O)CCc1nnc(-c2ccc(-c3ccccc3)cc2)o1)c1nc2ccccc2[nH]1 (stereo not drawn)	none
Cc1ccc(Sc2ncccc2COC(=O)NC(C)C)cc1	none
Cn1c(SCc2cc([N+](=O)[O-])cc3c2OCOC3)nnc1-c1ccccn1	none
COc1ccc(NC(=O)Cn2ncc(Cl)c(Cl)c2=O)cc1S(=O)(=O)N1CCOCC1	none
O=C(NCCc1ccccn1)c1cc(-c2ccccc2Cl)nc2ccccc12	none
CCc1c(C)sc(NC(=S)N2CCN(S(C)(=O)=O)CC2)c1C(=O)OC	ERK EGF block 28µM
CCN(CC)S(=O)(=O)c1cc(NC(=O)Cn2ncc(Cl)c(Cl)c2=O)ccc1C	NPSR antag inconclusive, ERK EGF block 20µM
CCC(=O)c1c(O)cc(O)cc1O	none (no result: NPSR antag)
COc1cc(NC(=S)NN2CCN(C)CC2)cc(OC)c1	none (no result: ERK EGF block)
CCOC(=O)c1ccc(NC(=O)Cn2ncc(Cl)c(Cl)c2=O)cc1	NPSR antag 10µM
O=P(c1ccccc1)(c1ccccc1)c1nc(-c2ccc(Cl)cc2)oc1N1CCOCC1	NPSR antag 10µM, ERK EGF block inconclusive
FC(F)(F)c1nc2cc3nc4ccccc4[nH]c3cc2n1	NPSR antag 13µM
Oc1ccc(O)c(-c2cnns2)c1	none
O=C(c1ccc(Cl)cc1)C1CCCN(Cc2cnn(-c3ccccc3)c2)C1 (stereo not drawn)	ERK EGF block 28µM
O=C(Nc1nc(-c2cccs2)cs1)c1cccc(S(=O)(=O)N2CCCCCC2)c1	NPSR antag 10µM (no result: ERK EGF block)
O=C(NC[C@@H]1CCCCN1)c1cc(OCC(F)(F)F)ccc1OCC(F)(F)F	none (no result: NPSR antag)
CCc1ccc(/C=C/C(=O)c2cc(Br)ccc(=O)c2O)cc1	none (no result: ERK EGF block)
Cc1nn(-c2nnc(NC3CCCCC3)nn2)c(C)c1Br	ERK EGF block inconclusive
O=C1C(NS(=O)(=O)c2cccs2)=C(N2CCN(c3cccc(Cl)c3)CC2)C(=O)c2ccccc21	none (no result: ERK EGF block)
Cc1nc2ccc(S(=O)(=O)Nc3cccc(-c4nc5cccnc5s4)c3)cc2s1	ERK EGF block 25µM
c1ccc(Oc2c3ccccc3nc3ccccc23)cc1	none
CCc1cc2ccccc2nc1SCC(=O)Nc1cc(C)on1	none (no result: ERK EGF block)
O=C1C(NS(=O)(=O)c2ccccc2)=C(N2CCN(c3ccc(F)cc3)CC2)C(=O)c2ccccc21	ERK EGF block 25µM
COc1ccc(/C=N/Nc2cc(C)nc(-n3nc(C)cc3C)n2)c(OC)c1	none
O=S(=O)(Nc1nc2ccccc2nc1N1CCN(c2ccccc2)CC1)c1ccc(F)cc1	none
O=C(Nc1ccc(Nc2ccccc2)cc1)Nc1ccccc1Cl	NPSR antag inconclusive, ERK EGF block 28µM
O=S(=O)(N/N=C/c1cccnc1)c1ccc(Cl)c(Cl)c1	none
O=C(O)C1CCN(c2nc(-c3ccccc3)nc3c2oc2ccccc23)CC1	none (no result: ERK EGF block)
C=CC(C)(O)CC/C=C(\C)CCC=C(C)C (stereo not drawn)	none (no result: NPSR antag)
CCOc1ccc(NC(=O)CS(=O)(=O)c2cn(C)c3ccccc23)cc1	none (no result: ERK EGF block)
CCC(=O)Nc1ccc(C(=O)Cn2ncc(Cl)c(Cl)c2=O)cc1	NPSR antag inconclusive
Cc1nnc(N/N=C/c2cc([N+](=O)[O-])c(N3CCC(C)CC3)cc2N2CCC(C)CC2)n1N	NPSR antag 10µM (no result: ERK EGF block)
CCN(CC)C(=O)Cn1cc(S(=O)(=O)CC(=O)NC2CCCCC2)c2ccccc21	none
CCN=c1scc(-c2ccc3c(c2)NC(=O)CO3)n1N=C1CCCC1	none (no result: ERK EGF block)
COC(=O)c1ccc(NC(=S)NN2CCCCC2c2cccnc2)cc1 (stereo not drawn)	none
COc1ccc(-n2c(=O)c(C)nc3cnc(Nc4ccccc4)nc32)cc1	none (no result: NPSR antag)
CCOC(=O)N1CCc2c(sc(NC(=O)CN3CCOCC3)c2C(=O)Nc2ccccc2)C1	ERK EGF block 35µM
CCCC(c1nnnn1C1CCCC1)N1CCN(C(=O)c2ccco2)CC1 (stereo not drawn)	NPSR antag 13µM (no result: ERK EGF block)
COc1ccc2oc(=O)c(C(=O)NCC3CCCO3)cc2c1 (stereo not drawn)	none (no result: ERK EGF block)
O=C(c1ccc(-c2ccccc2)cc1)C1CCCN(Cc2ccncc2)C1 (stereo not drawn)	ERK EGF block inconclusive
CN1CC=C2C(C#N)=C(N)C(C#N)(C#N)[C@H](c3cccc(Cl)c3)C2C1 (stereo partly drawn)	none (no result: ERK EGF block)
O=C(NC(NC(=S)Nc1ccccc1)C(Cl)(Cl)Cl)c1cccc(Cl)c1 (stereo not drawn)	NPSR antag 13µM (no result: ERK EGF block)
O=P(c1ccccc1)(c1ccccc1)c1nc(-c2ccccc2)oc1N1CCOCC1	none
Cc1ccc(Cn2cc(SCC(=O)Nc3nccs3)c3ccccc32)cc1	NPSR antag 10µM (no result: ERK EGF block)

High-throughput results: PubChem BioAssay, National Center for Advancing Translational Sciences (NCATS)
